Screening results as filed in PubChem BioAssay.
CYP2C19 inhib = inhibitors of human CYP2C19. P33261. CYP2C19 Supersomes, luciferin-H EGE luminescence, 30 min. inhibition, % at 5 µM. hit rate 21% among 96,000;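 active = CYP2C19 inhibition above a set limit at 5 µM in the primary screen, cut at about 50% in these data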;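 also: plate controls were negative control wells for no effect and 2.5 mM tranylcypromine positive control for full effect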
CYP2C19 activ = activators of human cytochrome P450 2C19 | 96,000 tested, under 10 active | activation factor at 5 µM | recombinant CYP2C19, luciferin-H EGE luminescence; active compounds read high; 0 = fully inhibited enzyme, 1 = untreated enzyme | P33261 | AID 1025;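 active = activation factor of at least 2 at 5 µM in the primary screen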;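 also: 0 = wells with 2.5 mM tranylcypromine and 1 = vehicle-only wells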
PLK1 inh = PLK1 (human) kinase inhibition | P53350 | recombinant PLK1 kinase, TR-FRET peptide phosphorylation | hit rate 0.53% among 97,000 | inhibition, % at 10 µM;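 active = inhibition of 50% or more in the single-concentration screen; inactive = inhibition below 50%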;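 also: 0% = DMSO max control and 100% = H-89 dihydrochloride min control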
Plk1 PBD FP = Plk1 (human) PBD binding inhibition. P53350. Plk1 PBD phosphopeptide binding, fluorescence polarization. inhibition, %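 (tested at about 20 µM)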. hit rate 0.13% among 97,000. AID 693; in the data active = inhibition above about 34%, passing the limit was not always enough
CYP2C9 act = activators of human CYP2C9; P11712; recombinant CYP2C9, luciferin-H conversion, luminescence; active compounds read high; factor 1 = untreated enzyme, 0 = blocked; activation factor at 5 µM; hit rate 1.4% among 96,000;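 active = activation factor of 2 or more for CYP2C9 at a 5 µM dose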;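 also: 0 = sulfaphenazole-blocked wells and 1 = vehicle-only wells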
Target sequence (P11712 whole entry, looked up): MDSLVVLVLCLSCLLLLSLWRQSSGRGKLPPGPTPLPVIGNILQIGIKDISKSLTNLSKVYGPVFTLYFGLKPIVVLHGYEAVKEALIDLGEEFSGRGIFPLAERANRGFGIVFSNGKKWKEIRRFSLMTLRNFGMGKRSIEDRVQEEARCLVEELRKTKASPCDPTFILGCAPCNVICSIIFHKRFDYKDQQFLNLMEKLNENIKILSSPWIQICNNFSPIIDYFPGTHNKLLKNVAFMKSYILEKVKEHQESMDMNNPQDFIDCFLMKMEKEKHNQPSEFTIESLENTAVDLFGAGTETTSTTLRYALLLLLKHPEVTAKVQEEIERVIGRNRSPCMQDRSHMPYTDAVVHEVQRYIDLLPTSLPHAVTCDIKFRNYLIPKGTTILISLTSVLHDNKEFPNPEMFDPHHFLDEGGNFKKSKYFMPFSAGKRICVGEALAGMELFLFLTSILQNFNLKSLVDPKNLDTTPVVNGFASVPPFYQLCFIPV
CYP2C9 inh = inhibitors of human CYP2C9. P11712. CYP2C9 Supersomes, luciferin-H conversion, luminescence. inhibition, % at 5 µM. hit rate 20% among 96,000. AID 777;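 active = blocking of liver enzyme CYP2C9 beyond about 50% at 5 µM, limit read from the data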
An asterisk follows results filed as active; · = not tested or not shown. In the library only some 28% were active in any assay of this set; here they are far more common.

SMILES	CYP2C19 inhib	CYP2C19 activ	PLK1 inh	Plk1 PBD FP	CYP2C9 act	CYP2C9 inh
CCOC(=O)CSC1=C(C#N)C(c2sccc2C)C(C(C)=O)=C(C)N1 (stereo not given)	65*	0.3	2	15	0.3	73*
CCOc1ccc(NC(=O)N(C2CCCCC2)C(C)c2cccnc2)cc1 (stereo not given)	41	0.6	-20	-9	0.6	41
COc1cc2c(cc1OC)C(c1ccc(N(C)C)cc1)CC(=O)N2 (stereo not given)	46	0.5	-10	1	0.9	6
CC(C)Cn1c(-c2csc3ccccc23)n[nH]c1=S	78*	0.2	-2	-14	0.7	34
CN(C)S(=O)(=O)Oc1cccc(C(=O)Nc2cccc(Cl)c2)c1	70*	0.3	-5	0	0.2	82*
COc1cccc(C(CC(=O)Nc2cccc3ccccc23)NC(=O)c2ccccc2)c1 (stereo not given)	50	0.5	-11	-6	0.2	81*
CC(=Nc1ccccc1)C1=C(O)CSC1=O	35	0.6	-7	-6	0.7	29
CCOC(=O)Nc1ccc2c(c1)Sc1ccccc1N2C(=O)CCN1CCOCC1	60*	0.4	5	14	0.6	37
O=C(NC(C(=O)N/N=C/c1ccccc1)c1n[nH]c(=O)c2ccccc12)c1ccccc1 (stereo not given)	37	0.6	-16	-15	0.5	52*
COc1ccc(NC(=O)CSc2nc3c(c(=O)n2-c2ccc(F)cc2)SCC3)c(OC)c1	73*	0.3	-3	-10	0.2	80*
CCOC(=O)c1c(CNCCN(CC)CC)n(C)c2cc(Br)c(OC)cc12	7	0.9	-7	7	1.4	-35
CCOc1cccc(SCc2noc(C(=O)NCCOC)c2C(=O)O)c1	6	0.9	5	-5	0.6	37
COc1ccc(-c2ccnc3nc(-n4cccc4)nn23)cc1	26	0.7	-10	6	0.5	51*
O=C(COC(=O)c1ccc(Sc2ccccc2)c([N+](=O)[O-])c1)NC1CCCc2ccccc21 (stereo not given)	-12	1.1	-23	30	0.1	88*
CCOC(=O)N1CCC2(CC1)CC(=O)c1c(ccc3oc(C(=O)O)c(C)c13)O2	-6	1.1	·	·	0.5	47
CCOc1ccc(-c2[nH]ncc2-c2ccc(OC)c(OC)c2)c(O)c1	84*	0.2	31	0	0.2	84*
CCc1nnc(NC(=O)[C@@H](NC(=O)c2cccc(S(=O)(=O)N(CC)CC)c2)C(C)C)s1	79*	0.2	-9	5	0.3	72*
CCCCCCc1ccc(OCC(=O)OC)cc1OCC(=O)OC	21	0.8	-6	-22	0.7	30
COc1ccc(CC(=O)N2CCN(c3ccc(C4=NNC(=O)CC4C)cc3)CC2)cc1 (stereo not given)	6	0.9	-8	-21	0.9	6
CCCS(=O)(=O)c1nnnn1-c1cccc(OC)c1	37	0.6	·	·	1.1	-12
CCOC(=O)c1cc2c(C)n(-c3ccc(N(C)C)cc3)c(C)c2cc(C(=O)OCC)c1=O	50*	0.5	-14	-3	0.7	33
CC(=O)Nc1cccc(C(=O)OCc2ccc(C(=O)Oc3ccc(Cl)cc3)cc2)c1	7	0.9	31	-22	0.9	6
CCOC(=O)c1cnn(CCOC(=O)C2CC2)c1NC(=O)C1CC1	19	0.8	-2	0	0.9	10
CCOC(=O)c1c(-c2ccc(C)o2)csc1NC(=O)CSc1nncs1	91*	0.1	-6	1	0	100*
COc1cc2cc(CN(Cc3cccnc3)C(=O)NCc3ccccc3)c(=O)[nH]c2cc1OC	52*	0.5	2	21	0.6	37
SMILES	CYP2C19 inhib	CYP2C19 activ	PLK1 inh	Plk1 PBD FP	CYP2C9 act	CYP2C9 inh
COc1ccc(Cl)cc1Nc1nc(-c2sc(NC(=O)CC(C)C)nc2C)cs1	32	0.7	10	-4	0.5	52*
O=C1c2ccccc2C(=O)N1CCSc1nnc(-c2ccco2)n1Cc1ccccc1	97*	0	-5	13	0.3	65*
CCOc1ccccc1N1CCN(S(=O)(=O)CC)CC1	35	0.7	·	·	0.8	24
Clc1ccc(OCCn2ccnc2)c(Cl)c1	95*	0	-15	13	0	96*
CCOC(=O)c1ccccc1NC(=O)CN1C(=O)c2ccccc2S1(=O)=O	-2	1	-6	-5	0.8	21
COc1ccc(Cn2c(C3CC3)nc3ccc(NC(=O)c4ccco4)cc3c2=O)cc1	54*	0.5	-13	-16	0.5	55*
CC1=C(C#N)C(Nc2cc(C)ccn2)(C(F)(F)F)C(=O)N1 (stereo not given)	76*	0.2	3	30	0.7	26
CCOC(=O)C1=C(C)NC(=O)C(C#N)C1c1ccncc1 (stereo not given)	5	1	-6	30	0.5	50*
CCOC(=O)c1c(CN2CCN(CCO)CC2)n(C)c2cc(Br)c(OC)cc12	9	0.9	-16	-5	0.2	79*
CN1CCN(c2nc(-c3ccccc3)cc(C(F)(F)F)n2)CC1	50*	0.5	1	13	1.1	-10
COCCn1c(SCc2ccc(C(=O)OC)o2)nc2cc(Cl)ccc2c1=O	94*	0.1	-9	-14	0.1	93*
Cc1cccc(C)c1OCc1nnc(SCC(=O)Nc2ccccc2F)o1	13	0.9	-14	6	0.4	59*
CCCOc1ccc2c(=O)c(-c3cc(C(=O)OC)oc3C)c(C)oc2c1	20	0.8	-3	-20	0.5	48
CCOC(=O)N1CCN(S(=O)(=O)c2ccc(OC)c3ccccc23)CC1	40	0.6	-8	-27	1.2	-22
O=C1CCCN1CCCNc1ccc(S(=O)(=O)N2CCCCC2)cn1	-16	1.2	-10	-21	1.2	-23
COC(=O)c1ccc(CSc2nnc(C)s2)cc1	49	0.5	-10	0	0.8	20
CCc1ccc(C(=O)N2CCC(c3nc4ccccc4s3)CC2)cc1	39	0.6	-3	-26	0.2	76*
Cc1cc(NC(=O)c2noc3c2CCCC3)n(-c2ccccc2)n1	10	0.9	·	·	0.8	17
CCOc1cc(C2NC(=O)N(C)C(C)=C2C(=O)OC)cc(Br)c1O (stereo not given)	48	0.5	-7	12	0.1	86*
Cc1cc(C(=O)CSc2nnc(-c3cccc(F)c3)n2N)c(C)n1Cc1ccc2c(c1)OCO2	40	0.6	-4	-10	0.6	43
CC(=O)Nc1nc2ccccc2n1CCOc1ccccc1Cl	60*	0.4	-3	-10	0.9	13
CNc1nc(C)c(C(=O)c2ccc(Cl)cc2)s1	66*	0.3	23	-14	0.4	61*
COc1cc(C2NC(=O)c3ccccc3O2)cc(OC)c1OC (stereo not given)	94*	0.1	-9	6	0.6	38
